Where “and” joins values, the source holds several entries; their conditions need not be identical. Equal values may be shown once. Inconclusive results are not listed. Calls of active or inactive are those of the source. Rule for the calls, unless noted: active = hit-call score of the fitted dose curve at least 0.9, where 1 is the maximum; inactive = score below 0.9.
How the values were obtained:
[1] = ACEA_ER_80hr: ACEA Biosciences xCELLigence Real-Time Cell Analysis on Estrogen Receptor Agonism for Proliferation (AID 2282667; active = hit-call score of the fitted dose curve at least 0.9, where 1 is the maximum); settings: T47D proliferation, impedance (xCELLigence), 80 h
How it was run: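 T47D human breast cells were seeded on electrode plates, monitored overnight, then exposed continuously to compounds in eight-point 1:4 dilutions from 100 uM (max 0.5% DMSO). Impedance-based growth was read at 80 h, fitted upward relative to DMSO.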

[2] = APR_HepG2_CellLoss_1hr: Apredica 1-hour HepG2 Assay for Cell Loss (AID 2282668); settings: high-content imaging;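 note: curves fitted both ways against DMSO so gain or loss of cells counts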
How it was run: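 Cell number comes from high-content imaging of Hoechst-labelled nuclei in fixed HepG2 cells. Cells were exposed for 1 h to ten concentrations from 0.39 to 200 uM in 0.5% DMSO. Gain or loss was fitted against DMSO controls.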

[3] = APR_HepG2_MicrotubuleCSK_1hr: Apredica 1-hour HepG2 Assay for Microtubule CSK Stabilty (AID 2282669); settings: HepG2 microtubule cytoskeleton imaging, actives raise or lower the signal
How it was run: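 Alpha-tubulin immunofluorescence, imaged by automated high-content microscopy with Hoechst nuclear segmentation, measured cytoskeletal change after 1 h dosing of HepG2 at 0.39–200 uM in 0.5% DMSO. Activity fitted in both directions relative to DMSO.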

[4] = APR_HepG2_NuclearSize_1hr: Apredica 1-hour HepG2 Assay for Nuclear Size (AID 2282670); settings: high-content imaging, actives raise or lower the signal
How it was run: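 Nuclear size measured by high-content imaging of Hoechst 33342 nuclear stain after formaldehyde fixation; human HepG2 line exposed 1 hr to compounds at 0.39–200 uM in 0.5% DMSO, with bidirectional curve fitting relative to DMSO.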

[5] = APR_HepG2_MitoticArrest_1hr: Apredica 1-hour HepG2 Assay for Mitotic Arrest (AID 2282672); settings: high-content imaging, actives raise or lower the signal
How it was run: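 Ten-point concentration series (0.39 to 200 uM, duplicates, 0.5% v/v DMSO) applied to human HepG2 liver cells for 1 hr. High-content imaging of phospho-histone H3 and Hoechst-stained nuclei after fixation and permeabilization; DMSO-normalised bidirectional fit.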

[6] = APR_HepG2_P-H2AX_1hr: Apredica 1-hour HepG2 Assay for H2AX Phosphorylation (AID 2282673); settings: high-content imaging, actives raise or lower the signal
How it was run: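 Phospho-H2A.x immunofluorescence (1:200, FITC secondary) plus Hoechst nuclear stain, quantified by high-content imaging in HepG2 after 1 hr compound exposure. Ten concentrations, 0.39 to 200 uM, in duplicate with 0.5% DMSO; fit both directions against DMSO.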

[7] = APR_HepG2_MitoMass_1hr: Apredica 1-hour HepG2 Assay for Mitochondrial Mass (AID 2282674); settings: high-content imaging, actives raise or lower the signal
How it was run: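 Mitochondrial mass is taken from MitoTracker Red CMXRos (250 nM, 30 min, pre-fixation) fluorescence imaged at 20x in HepG2 cells. Exposure lasted 1 hr across ten concentrations, 0.39 to 200 uM, 0.5% DMSO; DMSO baseline, bidirectional fitting.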

[8] = APR_HepG2_MitoMembPot_1hr: Apredica 1-hour HepG2 Assay for Mitochondrial Membrane Potential (AID 2282675); settings: imaging, actives raise or lower the signal
How it was run: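 Mitochondrial membrane potential read as MitoTracker Red CMXRos intensity by automated imaging of fixed HepG2 cells. Dye at 250 nM for 30 min pre-fixation; compounds 0.39 to 200 uM for 1 hour, duplicate wells, 0.5% DMSO.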

[9] = APR_HepG2_CellCycleArrest_24hr: Apredica 24-hour HepG2 Assay for Cell Cycle Arrest (AID 2282905); settings: imaging, actives raise or lower the signal;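 note: cell cycle arrest scored as ratio of 2N to 4N nuclear DNA content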
How it was run: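 Step one: dose HepG2 with test compounds, 0.39–200 uM, 0.5% DMSO, 24 hr. Step two: fix, permeabilize, stain nuclei with Hoechst 33342. Step three: image six fields per well at 20x, quantify DNA content, fit bidirectionally relative to DMSO.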

[10] = APR_HepG2_NuclearSize_24hr: Apredica 24-hour HepG2 Assay for Nuclear Size (AID 2282907); settings: high-content imaging, actives raise or lower the signal
How it was run: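 After fixation and permeabilization, 24-hr-treated HepG2 cells were stained with Hoechst 33342 and imaged on an ArrayScan (20x). Doses spanned 0.39–200 uM in duplicate. Nuclear diameter changes in either direction were fitted relative to 0.5% DMSO controls.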

[11] = APR_HepG2_CellLoss_24hr: Apredica 24-hour HepG2 Assay for Cell Loss (AID 2282908); settings: high-content imaging;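 for AC50: fit in both directions so a hit may be cell loss or gain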
How it was run: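 Duplicate wells received compound at ten concentrations (0.39–200 uM; final DMSO 0.5% v/v). After fixation with formaldehyde, nuclei stained with Hoechst 33342 were imaged at 20x. Loss or gain of cell count was fitted relative to DMSO controls.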

[12] = APR_HepG2_MicrotubuleCSK_24hr: Apredica 24-hour HepG2 Assay for Microtubule CSK Stabilty (AID 2282909); settings: HepG2 microtubule cytoskeleton imaging, actives raise or lower the signal
How it was run: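 Microtubule stability is scored from tubulin immunofluorescence in fixed HepG2 cells imaged at 20x. Cells receive ten compound concentrations up to 200 uM for 24 h; taxol and DMSO serve as positive and negative controls.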

[13] = APR_HepG2_MitoticArrest_24hr: Apredica 24-hour HepG2 Assay for Mitotic Arrest (AID 2282910); settings: high-content imaging, actives raise or lower the signal
How it was run: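 Treatment lasted 24 hr in the human HepG2 line at 0.39–200 uM, solvent held at 0.5% DMSO. Fixed cells were stained with Hoechst 33342 and anti-phospho-histone H3, imaged at 20x, and analysed by gain- or loss-of-signal fitting against DMSO.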

[14] = APR_HepG2_MitoMembPot_24hr: Apredica 24-hour HepG2 Assay for Mitochondrial Membrane Potential (AID 2282911); settings: imaging, actives raise or lower the signal
How it was run: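 HepG2 human liver cells were exposed 24 hr to compounds at 0.39–200 uM (final DMSO 0.5% v/v) in duplicate. MitoTracker Red CMXRos (250 nM, 30 min) was loaded before formaldehyde fixation; fluorescence was imaged by ArrayScan HCS and fitted bidirectionally versus DMSO.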

[15] = APR_HepG2_MitoMass_24hr: Apredica 24-hour HepG2 Assay for Mitochondrial Mass (AID 2282912); settings: high-content imaging, actives raise or lower the signal
How it was run: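 Readout: fluorescence of MitoTracker Red CMXRos (250 nM, added 30 min pre-fixation) in fixed HepG2 cells imaged by HCS. Exposure lasted 24 hr at 0.39–200 uM; increases and decreases were both fitted relative to DMSO.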

[16] = APR_HepG2_CellCycleArrest_72hr: Apredica 72-hour HepG2 Assay for Cell Cycle Arrest (AID 2282914); settings: high-content imaging, actives raise or lower the signal
How it was run: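 HepG2 cells were exposed to compounds at 0.39–200 uM (0.5% v/v DMSO final, duplicates) for 72 hr, fixed in 3.7% formaldehyde, permeabilized and stained with Hoechst 33342. Nuclear DNA content was quantified by high-content imaging; gain or loss of signal was fitted bidirectionally against DMSO.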

[17] = APR_HepG2_CellLoss_72hr: Apredica 72-hour HepG2 Assay for Cell Loss (AID 2282915); settings: high-content imaging
How it was run: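 HepG2 cells were exposed for 72 hr to compounds at 0.39–200 uM (ten concentrations, duplicate) in 0.5% v/v final DMSO. Nuclei were stained with Hoechst 33342 after 3.7% formaldehyde fixation, imaged at 20x, and counted; fits bidirectional versus DMSO.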

[18] = APR_HepG2_CellCycleArrest_1hr: Apredica 1-hour HepG2 Assay for Cell Cycle Arrest (AID 2282666); settings: high-content imaging, actives raise or lower the signal
How it was run: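 Cell cycle arrest scored from nuclear DNA content (Hoechst 33342) using high-content imaging of fixed HepG2 cells after 1 h treatment across 0.39–200 uM, in duplicate. Gain or loss fitted relative to 0.5% DMSO.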

[19] = APR_HepG2_p53Act_24hr: Apredica 24-hour HepG2 Assay for p53 Activation (AID 2282913); settings: high-content imaging, actives raise or lower the signal;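 note: p53 protein immunofluorescence averaged per cell in HepG2 with Hoechst nuclei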
How it was run: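 HepG2 cells exposed 24 hr to compounds at 0.39–200 uM (10 concentrations, duplicate), final DMSO 0.5% v/v. After formaldehyde fixation and Triton permeabilization, p53 was immunolabeled (sheep anti-p53, Cy5 secondary) with Hoechst 33342 nuclear counterstain, then imaged by high-content fluorescence microscopy.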

[20] = APR_HepG2_StressKinase_1hr: Apredica 1-hour HepG2 Assay for Stress Kinase (AID 2282906); settings: HepG2 stress kinase (phospho-c-Jun) imaging, actives raise or lower the signal
How it was run: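 High-content imaging of phospho-c-Jun immunostaining (with Hoechst nuclear identification) after a 1 h exposure of HepG2 cells to 10 concentrations from 0.39 to 200 uM, final DMSO 0.5%. Fitted bidirectionally against DMSO.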

Measured: AC50

CCSC(=O)N(CC(C)C)CC(C)C
not listed: [18] | [19] | [20]
inactive: all other assays above

O=C(c1ccc(O)cc1O)c1ccc(O)cc1O
inactive: [9] | [10] | [11] | [12] | [15] | [16] | [17]
active: [1] 756 nM and 805 nM and 548 nM | [14] 2.29 µM

CCN(CC)C(=O)c1cccc(C)c1
not listed: [3] | [7] | [9] | [13] | [18] | [19] | [20]
inactive: all other assays above

CCCN(CCC)C(=O)SCC
not listed: [7] | [13] | [19] | [20]
inactive: all other assays above

CCN(Cc1c(F)cccc1Cl)c1c([N+](=O)[O-])cc(C(F)(F)F)cc1[N+](=O)[O-]
active: [1] 2.12 µM | [17] 33.5 µM
not listed: [3] | [7] | [13] | [18] | [20]
inactive: all other assays above

C#C[C@]1(O)CC[C@H]2[C@@H]3CCC4=CC(=O)CC[C@@H]4[C@H]3CC[C@@]21CC
active: [1] 2.58 nM and 3.4 nM and 143 nM
inactive: [10] | [11] | [12] | [13] | [14] | [15] | [16] | [17]

CCOC(=O)C(C)Oc1ccc(Oc2cnc3cc(Cl)ccc3n2)cc1 (stereo not drawn)
active: [11] 58.5 µM | [17] 80.6 µM
not listed: [3] | [7] | [9] | [13] | [18] | [19]
inactive: all other assays above
